Experimental data published in PubChem BioAssay (Tox21).
Inconclusive results are not listed. A number with no mark means an inactive call. The call rests on the fitted dose curve.

Assay: qHTS assay to identify small molecule agonists of the hypoxia (HIF-1) signaling pathway - cell viability counter screen (AID 1224844); further: nearly all actives have a fitted effect of over 50% in size
Conditions: HRE-bla ME-180 viability, CellTiter-Glo luminescence, 17 h; series mostly up to 76.8 µM; activity change, negative = cytotoxicity: at the top concentration
Source text: National Center for Advancing Translational Sciences [NCATS]
NIH Chemical Genomics Center [NCGC]
U.S. Environmental Protection Agency [EPA]
National Institutes of Environmental Health Sciences [NIEHS]
National Toxicology Program [NTP]
U.S. Food and Drug Administration [FDA]
Hypoxia-inducible factor-1 (HIF-1) is the major hypoxia-regulated transcription factor that controls cellular responses to low oxygen concentration. HIF-1 is composed of two subunits: hypoxia responsive HIF-1-alpha and constitutively expressed HIF-1-beta, which is also known as aryl hydrocarbon receptor nuclear translocator. During hypoxic conditions, HIF-1-alpha heterodimerizes with HIF-1-beta and translocates into the nucleus where the HIF-1 complex binds to the hypoxia-response element (HRE) and activates expression of target genes such as VEGF (vascular endothelial growth factor). The HIF-1 pathway is essential to normal growth and development, and is involved in the pathophysiology of cancer, inflammation, and ischemia.
Using a beta-lactamase reporter-gene under control of the hypoxia response element, a cell-based assay [CellSensor(TM) HRE-bla ME-180 from Life Technologies, Carlsbad, CA] was used to measure hypoxia-induced signaling. Tox21 10K library compounds were measured for their ability to induce the reporter gene activity. The cytotoxicity of the Tox21 compound library against HRE-bla ME-180 cell line was tested in parallel by measuring cell viability using CellTiter-Glo assay (Promega, Madison, WI) in the same assay wells.
Tox21 Assay Protocol Summary:
HRE-bla ME-180 cells were dispensed at 2,000 cells per well in 6 uL of assay medium containing 0.5% dialyzed FBS into black wall/clear-bottom 1536-well plates using a Multidrop Combi (Thermo Scientific, Waltham, MA) dispenser. After the assay plates were incubated at 37C and 5% CO2 for 5 hrs, 23 nL of compounds dissolved in DMSO, positive controls or DMSO only was transferred to each well of the assay plate using a Pintool station (Kalypsys, San Diego, CA). The assay plates were incubated at 37C and 5% CO2 for 17 hrs. One uL of LiveBLAzerTM B/G FRET substrate (CCF4-AM) (Life Technologies) was added to each well using a Flying Reagent Dispenser (FRD, Aurora Discovery, San Diego, CA). After 2 hr incubation at room temperature, fluorescence intensity (405 nm excitation, 460 nm and 530 nm emissions) was measured using an Envision plate reader (PerkinElmer, Shelton, CT). For cytotoxicity, 4 ul/well of CellTiter-Glo reagent was added into the assay plates using an FRD. After 30 min incubation at room temperature, the luminescence intensity was measured using a ViewLux plate reader (PerkinElmer).
On the % scale 0 is the no-effect control and ±100 the full control effect.

| SMILES | activity change, negative = cytotoxicity |
| --- | --- |
| Cc1ccc(C)c([N+](=O)[O-])c1 | -4.32% |
| O=C(O)CONC(=O)c1ccccc1 | -0.997% |
| CO[C@@]1(NC(=O)Cc2cccs2)C(=O)N2C(C(=O)O)=C(COC(N)=O)CS[C@@H]21 | -3.11% [at 35.3 µM] |
| NCC1(Cc2noc(=O)[nH]2)CCCCC1 | -0.76% |
| O=C1NC(c2ccccc2)(c2ccccc2)C(=O)N1COP(=O)(O)O | 3.15% [at 35.3 µM] |
| C=C(C)[C@@H]1CC=C(C)CC1 | 5.14% |
| CC(=O)OC(C)=O | -27.9% |
| C=C(C)C1CC=C(C)C(=O)C1 (stereo not given) | 5.07% |
| CN(C)C(C)(C)CO | 2.74% |
| CC(C)c1ccc(C=O)cc1 | 4.19% |
| Fc1ccccc1 | 6.22% |
| CCCC(=O)OC/C=C(\C)CCC=C(C)C | 2.57% |
| CCO | 0.457% |
| COc1ccc2c(c1)c1c3n2CCN(C)C3=NCC1 | 8.32% [at 35.3 µM] |
| CN1CCOC(c2ccccc2)c2ccccc2C1 (stereo not given) | -2.36% [at 35.3 µM] |
| CCC(=O)Oc1ccc2c(c1)CC[C@@H]1[C@@H]2CC[C@@]2(C)[C@H]1C[C@@H](OC(=O)CC)[C@@H]2OC(=O)CC | -4% [at 35.3 µM] |
| Cc1cc(-c2ccccc2)nnc1NCCN1CCOCC1 | 2.36% [at 35.3 µM] |
| COC(=O)CCCCC(CCSS/C(CCO)=C(\C)N(C=O)Cc1cnc(C)nc1N)SC(C)=O (stereo not given) | -0.548% [at 35.3 µM] |
| CC1=C(C(=O)O)N2C(=O)[C@@H](NC(=O)[C@H](N)C3=CCC=CC3)[C@H]2SC1 | 0.857% [at 35.3 µM] |
| CCOC(=O)CC1(C)OCC(C)O1 (stereo not given) | 7.28% |

| SMILES | activity change, negative = cytotoxicity |
| --- | --- |
| COC(=O)CCCCC(=O)O | 2.17% |
| Cc1c(N)cccc1Cl | -7.55% |
| C/C=C(\C)C(=O)OCCc1ccccc1 | -5.49% |
| CCCCCCCCCOC(=O)c1ccccc1C(=O)OCCCCCCCCC | 5.19% |
| O=[N+]([O-])c1c(Cl)cc(Cl)cc1Cl | 1.88% |
| c1ccc(-c2nn[nH]n2)cc1 | -0.493% |
| CC1(C)[C@H]2CC[C@](C)(C2)[C@H]1O | -0.487% |
| O=Cc1cc2ccccc2o1 | 0.996% |
| CC(C)C[C@@H]1[C@H](c2ccccc2)OC(=O)N1CCCN1CCCCCC1 | -6.98% [at 35.3 µM] |
| CC1CC(=O)CC(C)(C)C1 (stereo not given) | 6.86% |
| C=CC/C=C/C | -2.24% |
| CCC(=O)c1c(O)cc(O)cc1O | 5.86% [at 35.3 µM] |
| O=NN(CCCl)C(=O)NC1CCCCC1 | -0.0132% [at 35.3 µM] |
| CC(C)=CCC[C@@](C)(O)[C@H]1CC=C(C)CC1 | -3.86% [at 35.3 µM] |
| Nc1nc(-c2ccccc2)c(Br)c(=O)[nH]1 | 2.18% [at 35.3 µM] |
| CO/N=C(/C(=O)N[C@@H]1C(=O)N2C(C(=O)[O-])=C(C[n+]3ccn4ncccc43)CS[C@H]12)c1nsc(N)n1 | -5.09% [at 35.3 µM] |
| CC1(C)Oc2ccc(C#N)cc2[C@@H](N2CCCC2=O)[C@@H]1O | 0.324% [at 35.3 µM] |
| OC[C@H]1O[C@@H](O[C@@H]2[C@@H](CO)O[C@](O)(CO)[C@H]2O)[C@H](O)[C@@H](O)[C@H]1O | 1.19% [at 35.3 µM] |
| [O]=[Mo](=[O])=[O] | -18.3% [at 15.8 µM] |
| CC(=O)CC(=O)Nc1ccc(C)cc1C | -3.8% |
